Reference: ChEMBL document CHEMBL3988442, “University of Dundee, Small-Polar-MMV Screening Library” (2021)
In all, about 48,000 compounds went through this assay and about 13,000 (27%) showed an effect of 50% or more. This is one part of the list.

Each molecule was assayed on Wolbachia pipientis (assay: Anti-Wolbachia Cell-Based Screen). Settings: 5 µM.
Format: functional
Set-up: scale not given: in the data most compounds retested in dose-response had high values

| Compound | Percent Effect |
| --- | --- |
| Cc1noc(CNc2ccc(C(=O)N3CCCC(C)C3)cc2C)n1 (stereo not drawn) | 71.8% |
| O=C(c1cnccn1)N1CC(S(=O)(=O)c2ccc(Cl)cc2)C1 | 115.9% |
| Cc1ccc(OCCC(=O)N(C)CC(=O)Nc2cc(C)on2)c(C)c1 | 1.593% |
| CN1CCOC(CNCc2coc(-c3cccs3)n2)C1 (stereo not drawn) | 12.46% |
| CN(Cc1cccs1)C(=O)c1ccc(=O)n(C)c1 | 1.128% |
| CC(C)c1nnc(CNCC2CCCN2c2cccnn2)o1 (stereo not drawn) | -19.57% |
| CCOCCNC(=O)[C@@H]1CCCN1c1nccc(Nc2ccccc2)n1 | 123.1% |
| O=C(CN1CCOc2ccccc2C1)N1Cc2cnn(CCO)c2C1 | 6.512% |
| O=C1COc2cc(C(=O)NS(=O)(=O)c3ccccc3F)ccc2N1 | -1.273% |
| CN1CCN(CC2CC2)C(=O)c2cnc(N3CCCC3)nc21 | -1.77% |
| Cc1nc(N(C)C)nc(NCCc2ccccn2)c1C | 85.61% |
| NC(=O)C1(CCCc2ccccn2)CCCN(c2ncccn2)C1 (stereo not drawn) | 87.14% |
| CCSCCNC(=O)C(c1cccc(F)c1)N(C)C (stereo not drawn) | -18.47% |
| CN1C(=O)CCC12CCN(S(=O)(=O)c1ccccc1)CC2 | -37.9% |
| CC1CCN(CCCNC(=O)C2CCCCC2)CC1 | 13.42% |
| Cc1nc(C)n(CC2CCCN2Cc2cn3ccsc3n2)n1 (stereo not drawn) | 1.786% |
| Cc1ccc(NC2CCN(C(=O)c3ccc4c(c3)CCC4)CC2)nn1 | 112.2% |

| Compound | Percent Effect |
| --- | --- |
| Cc1nc(N2CCOc3ccc(CO)cc3C2)c2c(C)noc2n1 | -4.645% |
| Cc1cc(I)cnc1NC(=O)C(C)(C)C | -4.531% |
| O=C1NCCCc2[nH]c(Cc3cccc(F)c3)nc21 | -0.783% |
| Cc1cccc(C(=O)N2C[C@@H]3COC[C@@H](CC(=O)N4CCCC4)[C@@H]3C2)n1.O=C(O)C(F)(F)F | 117.6% |
| O=C(Cc1ccco1)N1C[C@H]2CCC[C@@]2(COc2cccnc2)C1 | -23.92% |
| O=C1NCCCCC1NC(=O)C1(c2ccc3c(c2)OCCO3)CCCC1 (stereo not drawn) | -1.756% |
| Cc1ccc2nc(C3CCN(CCO)CC3)nn2c1 | -22.16% |
| COc1ccc([C@@H]2NC(=O)N[C@H]3OCCC[C@H]32)cc1 | 92.15% |
| CC1(C(=O)NCc2cccnc2Oc2ccc(F)c(F)c2)CCCNC1 (stereo not drawn) | -1.745% |
| CCN(C(=O)CN1CCCC1c1ccc(OC)cc1)c1ccccc1 (stereo not drawn) | 3.138% |
| CCS(=O)(=O)N(C)C1CCN(C(=O)c2ccc(C)c(C)c2)CC1 | -2.68% |
| CC(NC(=O)NCc1cccc(CN2CCCC2)c1)c1nccs1 (stereo not drawn) | -2.261% |
| C1CN(CC2CCOCC2)Cc2c(COCC3CC3)nnn2C1.O=C(O)C(F)(F)F | 2.92% |
| CNC(=O)[C@H]1C[C@H]2OCC[C@H]2N(CCOc2ccc(Cl)cc2)C1.O=C(O)C(F)(F)F | -0.765% |
| Cc1noc(CN(C)CC2(O)CCCN(CCC3CCCCC3)C2=O)n1 (stereo not drawn) | 5.474% |
| CCCn1c(O)nnc1SCC1OCCc2ccccc21 (stereo not drawn) | 5.121% |
